Results on 19 molecules are retold here after PubChem BioAssay (NCI).

This is part of a sample that, as a whole, favours compounds with a hit. Of some 83,000 tested, about 20% had one in any assay.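 Results are percent growth after 48 hours of single-concentration exposure. 100 means growth as in untreated cells, lower positive values show inhibition; negative values down to -100 show cell death.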 Unmarked numbers belong to inactive results. Activity calls are given as the source filed them. How the source made its calls: active means growth percent below 10; inactive means the rest.

Test systems include NCI-H23 lung; NCI-H226 lung; NCI-H322M lung; HOP-62 NSCLC; HOP-92 NSCLC; NCI-H522 lung; A549/ATCC NSCLC; 786-0 renal; COLO 205 colon.
Holding throughout (test): NCI-60 one-dose screen, 48 h (100 = growth as untreated, 0 = no growth, -100 = all killed)
Common to all, as to settings: 10 µM unless noted

In the case of `O=C(Nc1ccc(NC(=O)c2cc(=O)[nH]c3ccccc23)cc1)Nc1cccc(C(F)(F)F)c1`, the growth was 62.3% in the assay with NCI-H23 lung; 87.9% in the assay on NCI-H226 lung; 62.5% in the assay on NCI-H322M lung; -7.24% (active) in the assay with HOP-62 NSCLC; 42.6% with HOP-92 NSCLC; 72.3% in the assay with NCI-H522 lung. Moreover, the growth with A549/ATCC NSCLC was 86.3%; in the assay with 786-0 renal, 99.3%; in the assay with COLO 205 colon, 70.1%.

Take `CN1CCN(C(=O)OCc2ccc3c(Cl)cc(Cl)c(O)c3n2)CC1`: the growth in the assay on NCI-H23 lung was 59.6%; in the assay on NCI-H226 lung it was 98.3%; with NCI-H322M lung, 60%; in the assay with HOP-62 NSCLC, 45.9%; with HOP-92 NSCLC it was 71.1%; in the assay with NCI-H522 lung, 79.6%. The growth in the assay on A549/ATCC NSCLC is 62.5%; in the assay with 786-0 renal, 86.6%; with COLO 205 colon it was 107%.

With `Cc1cc(=O)[nH]c2c(C#N)cnn12`, the growth in the assay on NCI-H23 lung is 102%; in the assay with NCI-H226 lung it was 96.4%; in the assay on NCI-H322M lung, 101%; with HOP-62 NSCLC it was 105%; with HOP-92 NSCLC it was 109%; in the assay on NCI-H522 lung, 89.1%. In addition, the growth in the assay on A549/ATCC NSCLC is 97.5%; in the assay on 786-0 renal, 105%; in the assay on COLO 205 colon, 114%.

Consider `O=C(Cn1cc(CN2C(=O)c3ccccc3S2(=O)=O)nn1)Nc1nc2ccccc2s1`, for which the growth in the assay on NCI-H23 lung is 103%; with NCI-H226 lung it was 105%; in the assay with NCI-H322M lung it was 98.2%; in the assay on HOP-62 NSCLC it was 89.5%; in the assay on HOP-92 NSCLC, 100%; with NCI-H522 lung, 84.2%. Further, the growth was 90.6% in the assay on A549/ATCC NSCLC, 101% in the assay with 786-0 renal and 104% in the assay on COLO 205 colon.

As to `OCc1cccc(-c2ccc3ncc(-c4nc(NC5CC5)ncc4F)n3c2)c1`, the growth with NCI-H23 lung was -16.3% (active); in the assay on NCI-H226 lung, 2.19% (active); in the assay with NCI-H322M lung, -6.44% (active); with HOP-62 NSCLC it was 2.21% (active); in the assay on HOP-92 NSCLC it was -13.9% (active); in the assay on NCI-H522 lung, -13.9% (active). In addition, the growth was -8.48% (active) with A549/ATCC NSCLC, 6.46% (active) in the assay with 786-0 renal and -39.7% (active) with COLO 205 colon.

Turning to `CN[C@]12CC3(C=CC(=O)C=C3)O[C@@]1(Cc1ccc(OC)cc1)N(C)C(=O)N2`, the growth in the assay with NCI-H23 lung was 82.8%; in the assay with NCI-H226 lung, 22.2%; in the assay with NCI-H322M lung it was 49.7%; in the assay with HOP-62 NSCLC it was 23.9%; in the assay with HOP-92 NSCLC it was 39.3%; with NCI-H522 lung it was -46.5% (active). In addition, the growth with A549/ATCC NSCLC is 79.7%; in the assay on 786-0 renal, 6.84% (active); in the assay on COLO 205 colon it was 19%.

Take `C/C(=N\NC(=O)c1ccccc1O)c1cccc(/C(C)=N/NC(=O)c2ccccc2O)n1`: the growth in the assay on NCI-H23 lung is 44.4%; in the assay with NCI-H226 lung it was 50%; in the assay with NCI-H322M lung, 38.7%; with HOP-62 NSCLC it was 30.3%; in the assay with HOP-92 NSCLC, 43.5%; in the assay with NCI-H522 lung it was 61.4%. The growth in the assay with A549/ATCC NSCLC was 54.6%; with 786-0 renal, 33.6%; with COLO 205 colon, 35.2%.

In the case of `CCOC(=O)c1nc(Nc2ccc(NC(=O)Nc3ccc(F)cc3)cc2)c2ccccc2n1`, the growth in the assay with NCI-H23 lung is 92.3%; in the assay on NCI-H226 lung it was 90.4%; in the assay with NCI-H322M lung, 97%; with HOP-62 NSCLC, 97.6%; with HOP-92 NSCLC it was 106%; in the assay on NCI-H522 lung, 98.5%. In addition, the growth is 102% in the assay on A549/ATCC NSCLC, 106% in the assay on 786-0 renal and 108% in the assay with COLO 205 colon.

With `O=C(Nc1cccnc1Nc1ccc(F)cc1)c1cn(Cc2cccc(Oc3ccccc3)c2)nn1`, the growth is 74% with NCI-H23 lung; 76.6% in the assay on NCI-H226 lung; 78.9% in the assay with NCI-H322M lung; 84.7% in the assay with HOP-62 NSCLC; 84.8% with HOP-92 NSCLC; 64.7% in the assay on NCI-H522 lung. Further, the growth is 61% in the assay with A549/ATCC NSCLC, 79.2% with 786-0 renal and 91.6% in the assay with COLO 205 colon.

As to `CCCCN[C@H]1CC[C@@]2(C)[C@@H](CC[C@@]3(C)[C@H]2[C@H](O)C[C@H]2/C(=C(\CCC=C(C)C)C(=O)OC)[C@@H](OC(C)=O)C[C@@]23C)[C@@H]1C`, the growth in the assay on NCI-H23 lung was 90.5%; with NCI-H226 lung it was 98%; with NCI-H322M lung, 97.2%; with HOP-62 NSCLC, 103%; with HOP-92 NSCLC, 86.5%; in the assay on NCI-H522 lung, 93%. Besides, the growth is 103% in the assay with A549/ATCC NSCLC, 99.2% in the assay on 786-0 renal and 104% in the assay with COLO 205 colon.

As for `COc1cc(-c2csc(NC(=O)c3cc(-n4cnc(C)c4)cc(C(F)(F)F)c3)n2)cc(OC)c1OC`, the growth was 61.2% in the assay on NCI-H23 lung; 58% in the assay on NCI-H226 lung; 67% with NCI-H322M lung; 72.4% in the assay with HOP-62 NSCLC; 6.13% (active) with HOP-92 NSCLC; 38.5% in the assay on NCI-H522 lung. The growth in the assay with A549/ATCC NSCLC was 60.2%; in the assay on 786-0 renal, 60.2%; in the assay with COLO 205 colon, 84.9%.

Regarding `CC1(C)c2[nH]c3ccccc3c2C[C@]2(C)[C@H]3CC=C4[C@@H]5C[C@@](C)(C(N)=O)CC[C@]5(C)CC[C@@]4(C)[C@]3(C)CC[C@@H]12`, the growth in the assay on NCI-H23 lung was 51.2%; in the assay on NCI-H226 lung, 60.4%; in the assay with NCI-H322M lung, 76.1%; in the assay with HOP-62 NSCLC, 79.5%; with HOP-92 NSCLC, 80.6%; in the assay on NCI-H522 lung, 52.5%. For the same molecule, the growth is 53.6% in the assay with A549/ATCC NSCLC, 74.5% in the assay with 786-0 renal and 58.9% in the assay on COLO 205 colon.

On to `CCn1c(=S)[nH]c2c(=O)n(C)c(=O)n(C)c21`, for which the growth in the assay with NCI-H23 lung is 105%; in the assay on NCI-H226 lung, 105%; in the assay with NCI-H322M lung, 95%; in the assay on HOP-62 NSCLC, 109%; in the assay with HOP-92 NSCLC, 89.8%; in the assay on NCI-H522 lung it was 90.3%. Further, the growth with A549/ATCC NSCLC was 96.3%; in the assay with 786-0 renal, 97.1%; in the assay with COLO 205 colon it was 116%.

In the case of `N#Cc1c(NC(=O)c2ccccc2)sc2c1CCC(=O)C2`, the growth in the assay on NCI-H23 lung was 5.05% (active); in the assay on NCI-H226 lung, 14.7%; in the assay on NCI-H322M lung, 71.9%; in the assay on HOP-62 NSCLC it was 40.7%; with HOP-92 NSCLC, -22.9% (active); with NCI-H522 lung it was -12.7% (active). Also, the growth in the assay with A549/ATCC NSCLC was 52.7%; with 786-0 renal it was 25.9%; in the assay on COLO 205 colon it was -46.4% (active).

As to `O=C1CC(N2C(=O)/C(=C/C(Cl)=C\c3ccc([N+](=O)[O-])cc3)SC2=S)C(=O)N1c1ccc(Cl)cc1` (stereo not given), the growth is 17.3% in the assay on NCI-H23 lung; 95.5% with NCI-H226 lung; 65.1% in the assay on NCI-H322M lung; 50.4% with HOP-62 NSCLC; -18.6% (active) in the assay on HOP-92 NSCLC; -26.4% (active) with NCI-H522 lung. For the same molecule, the growth is 71% with A549/ATCC NSCLC, -12.1% (active) in the assay with 786-0 renal and 4.01% (active) in the assay with COLO 205 colon.

Take `C[C@@H]1CCC[C@H]1CC(N)C(=O)O` (stereo not given in full): the growth was 97.2% in the assay on NCI-H23 lung; 101% in the assay on NCI-H226 lung; 106% with NCI-H322M lung; 107% in the assay with HOP-62 NSCLC; 98.2% in the assay on HOP-92 NSCLC; 105% in the assay with NCI-H522 lung. For the same molecule, the figures for the growth in the assay on A549/ATCC NSCLC, in the assay with 786-0 renal and in the assay on COLO 205 colon were 110%, 104% and 116%, respectively.

As to `CC(C)(C)c1cc(-c2nc3ccc(N4CCN(S(C)(=O)=O)CC4)cc3[nH]2)cc(C(C)(C)C)c1O`, the growth in the assay on NCI-H23 lung was 96.2%; in the assay with NCI-H226 lung, 91.9%; in the assay with NCI-H322M lung, 100%; in the assay with HOP-62 NSCLC it was 76.7%; in the assay on HOP-92 NSCLC it was 85.6%; in the assay with NCI-H522 lung, 78.1%. In addition, the growth in the assay with A549/ATCC NSCLC was 83.4%; in the assay with 786-0 renal it was 101%; with COLO 205 colon, 101%.

Consider `CC(C)c1ccc(COCc2cc(CN3CCCC3)c(O)c3ncccc23)cc1`, for which the growth with NCI-H23 lung was 8.78% (active); in the assay with NCI-H226 lung, -6.04% (active); with NCI-H322M lung it was 12.2%; in the assay on HOP-62 NSCLC, 2.49% (active); in the assay with HOP-92 NSCLC it was -5.15% (active); in the assay with NCI-H522 lung, -40.1% (active). Further, the results for the growth with A549/ATCC NSCLC, in the assay with 786-0 renal and in the assay on COLO 205 colon were 7.74% (active), -15.4% (active) and 18.9%, respectively.

As to `CC[C@@H](C(=O)[C@@H](C)[C@@H](O)[C@H](C)[C@@H]1O[C@@H]([C@@H](CC)C(=O)NCCc2ccc(F)cc2)CC[C@@H]1C)C1O[C@]2(C=CC(=O)[C@]3(CC[C@@](C)([C@H]4CC[C@](O)(CC)[C@H](C)O4)O3)O2)[C@H](C)C[C@@H]1C` (stereo not given in full), the growth was 24.8% in the assay on NCI-H23 lung; 24.2% with NCI-H226 lung; 76.7% in the assay on NCI-H322M lung; 36% in the assay with HOP-62 NSCLC; -0.474% (active) in the assay with HOP-92 NSCLC; 33.3% in the assay with NCI-H522 lung. For the same molecule, the growth in the assay on A549/ATCC NSCLC is 20.3%; in the assay on 786-0 renal, 50.3%.
